The nature of test [1]: qHTS assay to identify small molecule agonists of the androgen receptor (AR) signaling pathway in the presence of an antagonist - cell viability counter screen (AID 1259379). Note: nearly all actives have a fitted effect of over 25% in size. Note: potency is the fitted concentration of half-maximal effect. The gist of the method: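 Each compound was tested at 15 concentrations on MDA-kb2 cells in the presence of 3.0uM nilutamide. Viability was measured by CellTiter-Fluor fluorescence after a 16 hr incubation at 37C in a CO2-free atmosphere.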

Test [2] in a line: qHTS assay to identify small molecule agonists of the estrogen receptor beta (ER-beta) signaling pathway - cell viability counter screen (AID 1259380). Note: nearly all actives have a fitted effect of over 30% in size. Note: potency is the fitted concentration of half-maximal effect. The gist of the method: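 Compounds dissolved in DMSO were pin-transferred onto ER-beta-UAS-bla HEK293T cells that had settled 6 hr, and exposure ran 16 hr at 37C. Following the reporter read, CellTiter-Glo luminescence after 30 min at room temperature indicated cytotoxicity.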

A short description of test [3]: qHTS assay to identify small molecule antagonists of the estrogen receptor beta (ER-beta) signaling pathway - cell viability counter screen (AID 1259382).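 Note: HEK293T cells carrying ER-beta-UAS-bla reporter stimulated with estradiol; series mostly up to about 92 µM; nearly all actives have a fitted effect of over 55% in size.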 The gist of the method: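 CellTiter-Glo ATP luminescence measured after the LiveBLAzer read in the same wells; ER-beta-UAS-bla HEK293T cells, 16 hr compound treatment with 1nM 17-beta-estradiol agonist at 37C, 5% CO2.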

Test [4] can be described thus: qHTS assay to identify small molecule agonists of the estrogen receptor alpha (ER-alpha) signaling pathway in the presence of an antagonist - cell viability counter screen (AID 1259386).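 Note: cells exposed to compounds for 22 h at 37 °C before the viability read; nearly all actives have a fitted effect of over 30% in size.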 Note: potency is the fitted concentration of half-maximal effect. The gist of the method:
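Using estrogen-depleted VM7Luc4E2 cells, the 15-concentration compound series was applied together with 10.0nM ICI-182,780 and incubated 22hr at 37C/5% CO2. Cell viability was then scored by CellTiter-Fluor.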

Test [5] addresses Progesterone receptor (Homo sapiens) (UniProt P06401). In words: qHTS assay to identify small molecule agonists of the progesterone receptor (PR) signaling pathway (AID 1346784; calls by dose curve; note: nearly all actives have a fitted effect of over 30% in size; note: potency is the fitted concentration of half-maximal effect). The gist of the method: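 Using charcoal-stripped serum (2%) to limit endogenous steroids, PR-UAS-bla HEK 293T cells received compounds for 16 hr at 37C after 6 hr plating; beta-lactamase FRET fluorescence was recorded following 2 hr substrate loading at room temperature.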

Test [6] has the same target. The test is described as follows: qHTS assay to identify small molecule antagonists of the progesterone receptor (PR) signaling pathway (AID 1346795; active = well fitted inhibition curve with a large enough effect in the signal ratio in the repeat runs, not every such curve was filed as active; the % refers to the signal ratio; note: potency is the fitted concentration of half-maximal effect). The gist of the method:
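Inhibition of R5020-induced (1 nM final) beta-lactamase reporter signal in PR-UAS-bla HEK293T cells was scored by FRET fluorescence after overnight (16 hr) compound treatment.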

The nature of test [7]: qHTS assay to identify small molecule antagonists of the progesterone receptor (PR) signaling pathway - cell viability counter screen (AID 1346798). Note: series mostly up to about 92 µM; nearly all actives have a fitted effect of over 50% in size. The gist of the method: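 ATP content as viability readout: CellTiter-Glo luminescence, 30 min room temperature, in PR-UAS-bla HEK293T cells after 16 hr compound/R5020 treatment at 37C and 5% CO2.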
Test [8] is described as follows: qHTS assay to identify small molecule agonists of the progesterone receptor (PR) signaling pathway - cell viability counter screen (AID 1346799; calls by dose curve; note: nearly all actives have a fitted effect of over 45% in size; note: potency is the fitted concentration of half-maximal effect). The gist of the method:
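Cytotoxicity in PR-bla HEK293T cells: 16 h compound, 37C; CellTiter-Glo added post-FRET read; luminescence after 30 min RT.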

A short description of test [9]: qHTS assay to identify small molecule antagonists of the TGF-beta/Smad signaling pathway - cell viability counter screen (AID 1346824). Note: nearly all actives have a fitted effect of over 50% in size. The gist of the method: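 SBE-bla HEK 293T cells, incubated overnight, then compound plus 0.25 ng/mL TGF-beta1 (stock added) for 5 hr at 37 C. Viability was read in the same wells by CellTiter-Glo luminescence after 30 min at room temperature.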

Test [10] in a line: qHTS assay to identify small molecule agonists of the TGF-beta/Smad signaling pathway - cell viability counter screen (AID 1346829). Note: top concentration of the series differs between compounds; nearly all actives have a fitted effect of over 45% in size. The gist of the method:
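Luminescence from CellTiter-Glo, read after a 30 min room-temperature incubation, gives cell viability of SBE-bla HEK 293T cells treated 5 hr with compounds at 37 C.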

Test [11] in a line: qHTS assay to identify small molecule agonists of the TGF-beta/Smad signaling pathway (AID 1346859; active = well fitted activation curve with a large enough effect in the signal ratio in the repeat runs, not every such curve was filed as active; the % refers to the signal ratio; note: series mostly up to about 77 µM). The gist of the method:
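Stable Smad binding element-beta-lactamase HEK 293T cells; 5 hr compound exposure at 37 C under 5% CO2; 2 hr room-temperature substrate step; fluorescence excited at 405 nm, collected at 460 nm and 530 nm.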

A short description of test [12]: Human pregnane X receptor (PXR) small molecule agonists, qHTS cell viability counter screen (AID 1346977). Note: nearly all actives have a fitted effect of over 50% in size. Note: potency is the fitted concentration of half-maximal effect. The gist of the method:
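Readout is CellTiter-Fluor fluorescence from PXR-Luc HepG2 cells. Plated cells rested 5hr, then were treated with compounds for 24hr at 37C and 5% CO2, with reagent present during the last hour.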

Test [13] in a line: qHTS assay to identify small molecule agonists or antagonists of the thyroid stimulating hormone receptor (TSHR) signaling pathway - wild type cell line counter screen (AID 1259384; calls by dose curve). The gist of the method: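 Wild-type Hek293 cells, 800/well, 18 h at 37C, then compound with Ro20-1724 for 30 min RT. cAMP by HTRF (cAMP-d2/anti-cAMP cryptate), 1 h RT, fluorescence read. 15 concentrations, triplicates.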

For test [14], the target named is Thyrotropin receptor (Homo sapiens) (UniProt P16473). In words: qHTS assay to identify small molecule antagonists of the thyroid stimulating hormone receptor (TSHR) signaling pathway (AID 1259385; calls by dose curve; note: nearly all actives have a fitted effect of over 20% in size). The gist of the method:
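TSHR-HEK293 cells (800/well) plated 18 h, then compounds with Ro20-1724 and TSH at 1.5 ng/mL final, 30 min at room temperature. cAMP quantified by HTRF (cAMP-d2/anti-cAMP-cryptate, 1 h); 15 concentrations in triplicate.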

The target in test [15] is Estrogen receptor (Homo sapiens) (UniProt P03372). In words: qHTS assay to identify small molecule agonists of the estrogen receptor alpha (ER-alpha) signaling pathway in the presence of an antagonist (AID 1259383; calls by dose curve; note: nearly all actives have a fitted effect of over 15% in size; note: potency is the fitted concentration of half-maximal effect; for activation: top concentration of the series differs between compounds). The gist of the method: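 Luminescent ERE-luciferase reporter, VM7Luc4E2 cells (endogenous ER-alpha); 10.0nM ICI-182,780 final; 15-point compound titration; 22hr at 37C; ONE-Glo, 30min RT.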

Test [16] concerns the target Thyrotropin-releasing hormone receptor (Homo sapiens) (UniProt P34981). In words: qHTS assay to identify small molecule antagonists of the thyrotropin-releasing hormone receptor (TRHR) signaling pathway (AID 1346877; active = well fitted inhibition curve with a large enough effect in the repeat runs, not every such curve was filed as active; note: series mostly up to about 51 µM). The gist of the method:
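Calcium signal in dye-loaded TRHR/HEK293 cells; compounds added 5 min before TRH (1 nM final); fluorescence monitored 3 min at 1 s steps.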

Test [17] shares this target. In words: qHTS assay to identify small molecule agonists of the thyrotropin-releasing hormone receptor (TRHR) signaling pathway (AID 1346891; calls by dose curve;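 note: HEK293 cells expressing TRHR with calcium dye readout; series mostly up to about 58 µM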). The gist of the method:
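In 1536-format, 1500 TRHR-Hek293 cells per well grew 18 h, took up calcium dye for 2 h at 37 °C, received compound, and were read kinetically; 15-point titrations, triplicates.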

The structures appear in SMILES notation. Values joined by “and” are separate entries in the source; they are usually repeats but may differ in a detail not shown here. Equal entries are not always repeated. Inconclusive results are not listed. Some structures have more than one record in an assay (separate samples or runs), and their calls can disagree. Active and inactive are the calls of the source. Unless noted, calls come from the whole dose curve; as a rule, active = well fitted curve in the direction sought with a large enough effect in the repeat runs; inconclusive = weak or mixed curves; inactive = no such curve, though single readings can be large; an effect the other way counts as inactive or inconclusive.

Progesterone receptor (Homo sapiens), sequence (P06401 whole entry, looked up): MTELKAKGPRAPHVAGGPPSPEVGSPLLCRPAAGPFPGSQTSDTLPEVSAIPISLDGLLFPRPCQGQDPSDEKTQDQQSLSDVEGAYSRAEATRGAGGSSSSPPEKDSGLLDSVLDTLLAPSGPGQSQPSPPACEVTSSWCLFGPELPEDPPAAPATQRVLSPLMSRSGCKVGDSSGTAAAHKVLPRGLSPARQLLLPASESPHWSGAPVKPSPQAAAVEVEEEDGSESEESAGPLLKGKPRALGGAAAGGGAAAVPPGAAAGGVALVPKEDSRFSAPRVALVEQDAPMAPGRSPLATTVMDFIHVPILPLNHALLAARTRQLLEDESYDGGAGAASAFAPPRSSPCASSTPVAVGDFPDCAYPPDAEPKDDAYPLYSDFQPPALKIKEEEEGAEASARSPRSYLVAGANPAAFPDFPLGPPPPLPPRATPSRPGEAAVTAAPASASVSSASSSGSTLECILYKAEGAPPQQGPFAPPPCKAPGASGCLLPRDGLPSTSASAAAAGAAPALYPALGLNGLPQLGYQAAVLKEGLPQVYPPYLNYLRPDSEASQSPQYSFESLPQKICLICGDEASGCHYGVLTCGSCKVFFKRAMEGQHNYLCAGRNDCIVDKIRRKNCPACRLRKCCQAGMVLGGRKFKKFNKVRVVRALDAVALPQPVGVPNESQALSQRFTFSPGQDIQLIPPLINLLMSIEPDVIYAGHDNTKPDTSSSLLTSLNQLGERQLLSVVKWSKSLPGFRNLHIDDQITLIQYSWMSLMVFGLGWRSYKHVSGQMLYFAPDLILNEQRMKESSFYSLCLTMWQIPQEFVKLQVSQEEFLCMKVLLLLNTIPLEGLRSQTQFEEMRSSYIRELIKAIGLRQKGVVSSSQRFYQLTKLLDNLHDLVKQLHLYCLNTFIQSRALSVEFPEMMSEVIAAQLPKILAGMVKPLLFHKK
Estrogen receptor (Homo sapiens), sequence (P03372 whole entry, looked up): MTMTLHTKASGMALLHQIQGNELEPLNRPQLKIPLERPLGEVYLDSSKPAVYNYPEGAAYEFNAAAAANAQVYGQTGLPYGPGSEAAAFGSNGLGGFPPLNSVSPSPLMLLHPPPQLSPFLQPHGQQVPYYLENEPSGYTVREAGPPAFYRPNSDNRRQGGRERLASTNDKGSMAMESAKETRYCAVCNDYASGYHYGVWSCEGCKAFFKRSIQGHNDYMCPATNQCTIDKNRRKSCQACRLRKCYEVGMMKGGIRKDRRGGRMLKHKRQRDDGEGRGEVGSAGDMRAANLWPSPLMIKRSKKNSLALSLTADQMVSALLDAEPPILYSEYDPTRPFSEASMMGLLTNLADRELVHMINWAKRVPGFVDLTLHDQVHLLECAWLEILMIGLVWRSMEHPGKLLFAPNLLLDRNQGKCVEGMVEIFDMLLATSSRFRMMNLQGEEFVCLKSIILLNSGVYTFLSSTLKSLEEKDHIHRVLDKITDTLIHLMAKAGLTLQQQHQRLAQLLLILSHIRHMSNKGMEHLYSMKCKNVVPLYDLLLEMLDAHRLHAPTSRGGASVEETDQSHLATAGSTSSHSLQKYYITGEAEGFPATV
Thyrotropin receptor (Homo sapiens), sequence (P16473 whole entry, looked up): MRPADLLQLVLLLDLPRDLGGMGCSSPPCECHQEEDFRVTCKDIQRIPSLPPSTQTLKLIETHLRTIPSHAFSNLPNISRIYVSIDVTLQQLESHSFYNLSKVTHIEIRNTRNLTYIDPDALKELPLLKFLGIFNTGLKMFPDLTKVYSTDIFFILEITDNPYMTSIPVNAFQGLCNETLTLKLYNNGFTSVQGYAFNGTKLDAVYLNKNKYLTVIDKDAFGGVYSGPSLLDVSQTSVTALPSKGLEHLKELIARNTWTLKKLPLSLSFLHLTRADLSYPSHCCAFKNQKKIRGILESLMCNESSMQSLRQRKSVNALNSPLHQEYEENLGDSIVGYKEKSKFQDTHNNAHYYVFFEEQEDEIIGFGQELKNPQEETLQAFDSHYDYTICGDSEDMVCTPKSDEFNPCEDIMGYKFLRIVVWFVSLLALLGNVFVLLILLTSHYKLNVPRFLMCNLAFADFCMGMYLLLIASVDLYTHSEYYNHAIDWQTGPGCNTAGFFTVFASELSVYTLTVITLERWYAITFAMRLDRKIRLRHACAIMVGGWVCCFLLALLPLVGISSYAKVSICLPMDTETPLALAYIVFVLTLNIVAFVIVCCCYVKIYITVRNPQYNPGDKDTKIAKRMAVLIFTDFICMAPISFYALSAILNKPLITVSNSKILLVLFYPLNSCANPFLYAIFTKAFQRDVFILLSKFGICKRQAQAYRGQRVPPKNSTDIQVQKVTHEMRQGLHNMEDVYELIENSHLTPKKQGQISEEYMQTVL
Thyrotropin-releasing hormone receptor (Homo sapiens), sequence (P34981 whole entry, looked up): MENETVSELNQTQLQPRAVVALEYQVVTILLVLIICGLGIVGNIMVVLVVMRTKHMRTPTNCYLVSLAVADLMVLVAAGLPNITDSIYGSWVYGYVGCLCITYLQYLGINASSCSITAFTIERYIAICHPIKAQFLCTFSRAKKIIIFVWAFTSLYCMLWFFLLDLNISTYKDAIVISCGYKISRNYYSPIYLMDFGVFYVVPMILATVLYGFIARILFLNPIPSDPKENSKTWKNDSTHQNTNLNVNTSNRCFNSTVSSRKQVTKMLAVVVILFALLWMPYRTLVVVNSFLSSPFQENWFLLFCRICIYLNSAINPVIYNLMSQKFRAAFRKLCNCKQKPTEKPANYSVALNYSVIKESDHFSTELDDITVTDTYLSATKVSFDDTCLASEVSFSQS

Regarding `CCCCn1cc[n+](C)c1C`, the Potency entry in [1], in test [2], in test [3], in test [4], in test [5] and in test [6] was “inactive” in each case. For the same molecule, the Potency result in test [7], in test [8], in test [9], in test [10], in test [11] and in test [12] was “inactive” in each case.

`CCCCCC[n+]1ccccc1`: the Potency entry in test [1], in test [2], in test [3], in [4], in test [5] and in test [6] was “inactive” in each case. Further, the Potency result in [7], in test [8], in test [9], in [10] and in test [11] was “inactive” each time.

On to `CN(C)[C@@H]1C(=O)C(C(N)=O)=C(O)[C@@]2(O)C(=O)C3=C(O)c4c(O)cccc4[C@@](C)(O)[C@H]3[C@H](O)[C@@H]12`, for which the Potency result in test [1], in [2], in test [3], in [13], in test [14] and in test [4] was “inactive” each time. The Potency entry in test [7], in test [8], in [9], in test [10], in test [11] and in test [12] was “inactive” throughout.

For `Cc1cc(-c2ccc(N)c(C)c2)ccc1N`, the Potency entry in test [1], in [3], in test [4], in test [5], in [7] and in test [8] was “inactive” throughout. The Potency entry in test [9], in [10], in test [11] and in [12] was “inactive” throughout. The Potency was 2.14 µM (active) and inactive in test [15]; 61.8 µM (active) and 48.4 µM (active) and 17.2 µM (active) in test [6].

`CCCC[n+]1cccc(C)c1`: the Potency result in test [1], in test [2], in [3], in test [4], in [5] and in [6] was “inactive” in each case. Besides, the Potency result in test [7], in [8], in test [9], in [10], in test [11] and in test [16] was “inactive” each time. The Potency result in test [17] and in [12] was “inactive” each time.

Regarding `CCn1cc[n+](C)c1C`, the Potency result in test [1], in [2], in test [3], in [4], in test [5] and in test [6] was “inactive” each time. The Potency result in test [7], in [8], in test [9], in test [10], in test [11] and in [12] was “inactive” each time.

Consider `CCCC[N+]1(C)CCCC1`, for which the Potency result in test [1], in test [2], in [3], in [4], in test [5] and in test [6] was “inactive” in each case. Also, the Potency entry in test [7], in test [8], in test [9], in test [10], in [11] and in test [12] was “inactive” each time.

For the molecule `O=C(O)CC(O)(CC(=O)O)C(=O)O`, the Potency entry in test [1], in test [2], in test [3], in test [4], in test [6] and in test [7] was “inactive” each time. The Potency result in test [8], in [9], in [10], in test [11], in test [16] and in test [17] was “inactive” in each case. Further, the Potency result in [12] is “inactive”. Moreover, the Potency result in test [5] is “inactive and 87.8 nM (active)”.

For the molecule `O=c1[nH]c(=O)n(Cl)c(=O)n1Cl`, the Potency result in test [1], in test [2], in [3], in [4], in [5] and in test [6] was “inactive” throughout. Also, the Potency result in test [7], in [8], in test [9], in test [10], in test [11] and in test [16] was “inactive” in each case. The Potency entry in test [17] and in test [12] was “inactive” throughout.

Turning to `CC[n+]1ccccc1`, the Potency result in [1] was “inactive and 24.1 µM (active)”; in test [2], “inactive and 60.6 µM (active)”; in [4], “inactive and 42.9 µM (active)”; in test [8], “inactive and 48.2 µM (active)”; in test [12], “inactive and 6.06 µM (active)”. The Potency entry in test [3], in [13], in test [14], in test [5], in test [6] and in test [9] was “inactive” throughout. Also, the Potency result in test [10] and in [11] was “inactive” throughout.

For the origin of these results see PubChem BioAssay (Tox21).
